From the supplement of paper PMC11417369
± gives the standard deviation of the averaged measurements. Whole data set: some 25,000 sequences, median “ln(normalized median fluorescence intensity)” near 7.9, cut for the highest 2% near 11. This excerpt belongs to a sample that is enriched for the highest values.

Test system: PfAP2-I AP2 domain 3 (GST-tagged)
Test: gcPBM binding intensity (ln(normalized median fluorescence intensity)); higher = stronger DNA binding
In short: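 Using an Agilent 4 × 180k array, primer-extended double-stranded 36-bp intergenic genomic probes and negative controls were exposed for 1 h to GST-fused P. falciparum DNA-binding domains expressed in E. coli. Binding was carried out in 1× PBS with 1% milk, 0.2 mg/ml BSA, 0.5% salmon testes DNA and 0.03% Triton X-100, and protein was detected with Alexa488 anti-GST antibody and a 488 nm scan. Binding intensity is the highest Masliner-normalised natural-log median intensity across replicate spots of either probe orientation.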

Sequence	gcPBM binding intensity (ln)
CATATGTTATATGTAGTGCATTACTATAGGATTTAT [GTGCAC_site9860]	11.4 ± 0.64
GGTTTGAATTTTTAAGTGCATATAACATAAATGAAA	9.86 ± 0.23
TACATTTTACTTGTTACACACATATAAAATTAACCA [CACACA_site2922]	7.82 ± 0.5
AATCATTTATTGATGGTGCAATATACCATCTAATGA [GTGCAC_site9440]	11.4 ± 0.76
AATATTATTATTATTACACACACAATTATATTTACC [CACACA_site8061]	7.93 ± 0.38
AAATATAATAATACATTGCACATATATTATATATAT [TGCATGCA_negctrl_site611]	8.53 ± 0.64
GTATTATATATATAGGTGCATATATATATATAAATA [GTGCAC_site9787]	10.6 ± 0.33
ATATATATATATTACACACACACAAAAAAAATAAAG [CACACA_site118]	9.07 ± 0.18
ATCAACATTATGGTTAGTACTTAGTGAATTGTTAAT [XGTACX_site4926]	7.63 ± 0.59
TATCCATTTCTTTATGTGCACATTAAATATATTTGT	10.2 ± 0.4
GTTCCAGGCATTCGTGCGCACAAATAGAAACAATTA [GTGCAC_site9824]	11.15 ± 0.035
AATCATAAACATTATGCACACAAAAATAAAAAAAAA [CACACA_site8289]	9.81 ± 0.11
CCCTGCCTCTCTTTGGTGCGTTGTAACCCTCGAGGA	10.3 ± 0.33
GTAATTAAAATATATACACACAAAGGCTATTAAATA [CACACA_site1011]	7.68 ± 0.52
TATATATATTTATGCACACAAAATATATTATAGAAT [CACACA_site3740]	9.99 ± 0.4
GATGTTTCTATTTTAGTGCATTTTAAATAAATAAAT	10.4 ± 0.12
TTGCATATTTCTAATTGTACATTATTTTATTTTATA [XGTACX_site8451]	7.75 ± 0.54
AAAAAATATTATATATGTACATAATATTTTTTTTTT [XGTACX_site5909]	7.47 ± 0.39
AGATTATATAAAAAAGTGCATATTTTCATTTTTTTT [GTGCAC_site9448]	9.07 ± 0.13
AATTTTCCATAGATTGTGCACAAATTTTTATTTTGT	10.9 ± 0.2
GCTTATATTAATAAGGTGCTTTTTATTTCGTGTGTA [GTGCAC_site9649]	9.06 ± 0.15
TATTTTATTTGTATATTCATTTGTATAATATAAATA [TGCATGCA_negctrl_site267]	7.37 ± 0.55
TATTTTTGGTTATGTGTGCACTATGAACAACAAAAT	11.4 ± 0.26
TGAACATCATTTTTATGTACACACACATATACGTTG [XGTACX_site3864]	7.96 ± 0.28
TATAAAAATGTGCACACACACACATATTTATATTTA [CACACA_site6826]	9.365 ± 0.007

Sequence	gcPBM binding intensity (ln)
TGTAATATATGTATTGCACACCTATAACCATTATTT [CACACA_site8422]	9.89 ± 0.3
CATTTTATTTTCTTTGTGCACAAAAATATTTTTTCT	11.13 ± 0.092
TTTGGAATATTAATTGTGCACTTAAAAAGTTAATTA	11 ± 0.35
TATAAGAGGATATATACACACAAAAATATGTACAGT [CACACA_site6885]	7.92 ± 0.52
ATTATCCATCAAAAGGTGCAAATTTTTAATTATAAA [GTGCAC_site9932]	10.5 ± 0.49
TTTTTTGTTTGAATGGTGCATTTTGTAATTATATTT	10.3 ± 0.41
ATATATTTTAGGAGAGTGCATTTAATATTATTTAAT [GTGCAC_site9444]	10.7 ± 0.62
ATTAATTTTATATATGCACACAAAATATGTTCATAT [CACACA_site9350]	9.13 ± 0.099
TAATAAATCAAATGCACACACACAAAAAAAAAAAAA [CACACA_site161]	9.24 ± 0.38
TTATAAAATATTTATGCATGTGAAGAATATTATAAA [TGCATGCA_site1047]	8.42 ± 0.34
ATAAATTCATACATTTGTACACAAAAAAAAAAAAAA [XGTACX_site2435]	8.12 ± 0.57
TTATTAAATATAAATATGTATCTTTTATGTTATATT [CACACA_negctrl_site306]	7.29 ± 0.44
CGATTTTTTAAGTTTGTGCACTTAAAAACTATAACA	10.9 ± 0.54
TATGAAGTGCACAATACACACTAATTCTATATAAAT [CACACA_site7269]	11 ± 0.71
TAAATTTATATATAGGTGCGCAATTTGATAATAGTT [GTGCAC_site9783]	9.82 ± 0.19
AAATAAAAATTAAAAAAATAGAAACGAATTGAATGC [TGCATGCA_negctrl_site365]	7.83 ± 0.64
ATTTTCTTTCTATGCACACGCACGTATTTGCACCCA [CACACA_site3350]	11.5 ± 0.39
ATATTATTATATATAGTGCATATTATTATTTTTATT	10.2 ± 0.42
TTAATATTAATATATTGTACATATATGCACATATTT [XGTACX_site6569]	9.1 ± 0.18
GATAATGAATGATGCACACTAAAAATATTCTACAAC [CACACA_site3622]	8.66 ± 0.16
AATATGTTATAAATATGTTATAAATAATAAATAAAT [GTGCAC_negctrl_site135]	7.74 ± 0.62
TGCACAAAATTATGCACACACCTAAAATTAATTTTT [CACACA_site5596]	9.98 ± 0.32
CATATATATTTTATATGTACATATATATTTTATATA [XGTACX_site8665]	7.59 ± 0.15
TACCTTTTTTGTTTTATGCACACCATATAACCAAGG [CACACA_site30]	10.3 ± 0.33
CTATTTCAATTTAGTGCACACATTTTAATTTATAAG [CACACA_site2040]	11.4 ± 0.49
